Each structure is given as a SMILES string. Records with an inconclusive call do not appear. Unmarked numbers belong to inactive results. Activity calls are given as the source filed them. Unless noted, the call rests on the fitted dose curve.
Potency means the concentration at half of the fitted maximal effect.

One experiment in a line: S16 Schwann cell PMP22 intronic element firefly luciferase assay (AID 624032; active means well fitted inhibition curve with a large enough effect; further: nearly all actives have a fitted effect of over 30% in size;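 on activity change, negative = inhibition: plate controls were DMSO for no effect and PTC124 positive control mean for full effect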). As to conditions: S16 rat Schwann cells, PMP22 element FLuc, 24 h; series mostly up to 57.5 µM; activity change, negative = inhibition: at the top concentration. The method, boiled down: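 Rat S16 Schwann cells stably carrying a PMP22 intronic element-driven Fluc reporter were seeded overnight, then exposed to compounds for 24 h at 37 °C. Luminescence was normalized to PTC124 (positive control) and DMSO (0% activity).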
`CC(=O)Oc1cc(C(F)(F)F)ccc1C(=O)O`: the “activity change, negative = inhibition” value was 25.6% [at 25.7 µM].

For `O=C(O)CCC/C=C\C[C@@H]1[C@@H](/C=C/[C@@H](O)COc2cccc(C(F)(F)F)c2)[C@H](O)C[C@@H]1O`, the “activity change, negative = inhibition” value was 4.94%.

`CC(C)CCCC(C)NC(C)C` (stereo not drawn): the “activity change, negative = inhibition” value was 8.24%.

Consider `CCC(C)[C@@H](N)C(=O)O` (stereo partly drawn), for which the “activity change, negative = inhibition” value is 15.5%.

With `Cc1cccc(C)c1NC(=O)NC1=CCCN1C`, the “activity change, negative = inhibition” value is 15.4%.

Consider `CC(C)(COP(=O)(O)OP(=O)(O)OC[C@H]1O[C@@H](n2cnc3c(N)ncnc32)[C@H](O)[C@@H]1OP(=O)(O)O)C(O)C(=O)NCCC(=O)NCCS` (stereo partly drawn), for which the “activity change, negative = inhibition” value is 37.3%.

Turning to `CC(=O)c1ccc2c(c1)N(CCCN1CCN(CCO)CC1)c1ccccc1S2`, the Potency was 16.1 µM (active).

For the compound `OCCCNc1ccccc1`, the “activity change, negative = inhibition” value is 11.8%.

In the case of `O=C(O)/C=C/C(=O)Nc1ccc(S(=O)(=O)Nc2nccs2)cc1`, the “activity change, negative = inhibition” value is 23.3%.

As for `CN1CCc2c(c3ccccc3n2Cc2ccccc2)C1`, the “activity change, negative = inhibition” value was 11.8% [at 25.7 µM].

For the compound `CCN(CC)CCOc1ccccc1OC`, the “activity change, negative = inhibition” value is -2.39%.

Regarding `CC/C=C\C/C=C\C/C=C\C/C=C\C/C=C\CCCC(=O)O`, the “activity change, negative = inhibition” value is -23.5%.

Regarding `O=C(NNCNNC(=O)c1ccncc1)c1ccncc1`, the “activity change, negative = inhibition” value is 5.37%.

Take `O=C(CCCN1CCC(C(=O)c2ccc(F)cc2)CC1)c1ccc(F)cc1`: the “activity change, negative = inhibition” value was -8.06%.

As for `OC1OC[C@@H](O)[C@H](O)[C@@H]1O` (stereo partly drawn), the “activity change, negative = inhibition” value was 1.09%.

With `O=C1[O][Bi][O]c2ccccc21`, the “activity change, negative = inhibition” value was -2.45%.

Take `CC(=O)Nc1c(I)c(C(=O)O)c(I)c(N(C)C(C)=O)c1I`: the “activity change, negative = inhibition” value is -11.8%.

Regarding `CCCCCCCCCCCC(=O)OCC(O)CO` (stereo not drawn), the “activity change, negative = inhibition” value is 25.2%.

Take `O=P(O)(O)OC[C@H]1O[C@](O)(COP(=O)(O)O)[C@@H](O)[C@@H]1O`: the “activity change, negative = inhibition” value was -5.64%.

With `C=CC(=O)O`, the “activity change, negative = inhibition” value is 24.6%.

Regarding `CC(C)CCCCCCc1ccc(O)cc1`, the “activity change, negative = inhibition” value was 13.2%.

On to `O=C(O)CCCC/C=C(\c1ccccc1)c1cccnc1`, for which the “activity change, negative = inhibition” value was -3.86%.

For `O=C(CCCCCCCCCCCCC1CCCC1)Nc1ccc(S(=O)(=O)c2ccc(NC(=O)CCCCCCCCCCCCC3CCCC3)cc2)cc1`, the “activity change, negative = inhibition” value is 2.83%.

`CCCCCCCCCCCCOCCCN`: the “activity change, negative = inhibition” value was -29.5%.

`COc1ccc(/C=N/NC(=O)c2ccncc2)c(C(=O)O)c1OC`: the “activity change, negative = inhibition” value is -14.3%.

`[O]=[Bi][O][Bi]=[O]`: the “activity change, negative = inhibition” value is -2.99%.

For `O=C(O)c1ccc(NC(=O)[C@H](Cc2ccc(O)cc2)NC(=O)c2ccccc2)cc1`, the “activity change, negative = inhibition” value is -0.363%.

For the compound `CC(=O)Nc1ccc(OC(C)=O)cc1`, the “activity change, negative = inhibition” value was -18.9%.

For the compound `CCOC(=O)[C@@H](N)CS`, the Potency was 0.0573 µM (active).

Regarding `Cc1cc(-c2ccc(N=Nc3c(S(=O)(=O)O)cc4cc(S(=O)(=O)O)cc(N)c4c3O)c(C)c2)ccc1N=Nc1c(S(=O)(=O)O)cc2cc(S(=O)(=O)O)cc(N)c2c1O`, the Potency was 12.8 µM (active).

For the compound `CCCCCCCCCCCCCCCCCCCCCC(=O)Nc1ccn([C@@H]2O[C@H](CO)[C@@H](O)[C@@H]2O)c(=O)n1`, the “activity change, negative = inhibition” value was -15.4%.

For the compound `COc1cc2c(cc1OC)[C@@H](Cc1cc(OC)c(OC)c(OC)c1)[N+](C)(CCCOC(=O)CC/C=C/CCC(=O)OCCC[N+]1(C)CCc3cc(OC)c(OC)cc3[C@H]1Cc1cc(OC)c(OC)c(OC)c1)CC2` (stereo partly drawn), the “activity change, negative = inhibition” value is 11.9%.

Consider `FC(F)(F)C(F)(F)C(F)(F)C(F)(F)C(F)(F)C(F)(F)F`, for which the “activity change, negative = inhibition” value is -6.26%.

Regarding `Cc1nc(NS(=O)(=O)c2ccc(N)cc2)nc(C)c1Br`, the “activity change, negative = inhibition” value is -8.6%.

Turning to `O=C(O)CCC(=O)c1ccc(-c2ccccc2)cc1`, the “activity change, negative = inhibition” value is 26.9% [at 25.7 µM].

`O=P(O)(O)OC[C@H](O)CO`: the “activity change, negative = inhibition” value is -5.49%.

In the case of `CC(=O)Nc1ccc(NC(=S)NC(=O)c2ccc(C(C)(C)C)cc2)cc1`, the “activity change, negative = inhibition” value is -7.98%.

Take `Nc1ncnc2c1ncn2CCOCP(=O)(O)O`: the “activity change, negative = inhibition” value is -9.06%.

For the compound `O=C(O)c1cc(N=Nc2ccc(O)c(C(=O)O)c2)ccc1O`, the “activity change, negative = inhibition” value was 12.7%.

A short description of another experiment: S16 Schwann cell PMP22 intronic element beta-lactamase assay (AID 624044). Further: nearly all actives have a fitted effect of over 15% in size.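 On ratio activity, negative = inhibition: 0% = DMSO and -100% = potassium clavulanate positive control.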 As to conditions: S16 rat Schwann cells, PMP22 element beta-lactamase FRET, 24 h; ratio activity, negative = inhibition: at 38.3 µM (top of the series) unless noted. The method, boiled down: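 Rat S16 Schwann cells with beta-Lac driven by a PMP22 intronic element, compound-treated 24 h at 37 °C. LiveBLAzer FRET B/G read: 460 nm normalized to potassium clavulanate vs DMSO; 535 nm FRET as viability; concentration-effect curves classified.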
As to `CC(=O)Oc1cc(C(F)(F)F)ccc1C(=O)O`, the ratio activity, negative = inhibition was -5.78% [at 17.1 µM].

As for `O=C(O)CCC/C=C\C[C@@H]1[C@@H](/C=C/[C@@H](O)COc2cccc(C(F)(F)F)c2)[C@H](O)C[C@@H]1O`, the ratio activity, negative = inhibition was 4.13%.

As to `CC(C)CCCC(C)NC(C)C` (stereo not drawn), the ratio activity, negative = inhibition is 5.39%.

Take `CCC(C)[C@@H](N)C(=O)O` (stereo partly drawn): the ratio activity, negative = inhibition is 8.55%.

Consider `Cc1cccc(C)c1NC(=O)NC1=CCCN1C`, for which the ratio activity, negative = inhibition is 3.11%.

For `CC(C)(COP(=O)(O)OP(=O)(O)OC[C@H]1O[C@@H](n2cnc3c(N)ncnc32)[C@H](O)[C@@H]1OP(=O)(O)O)C(O)C(=O)NCCC(=O)NCCS` (stereo partly drawn), the ratio activity, negative = inhibition was 1.27%.

Consider `CC(=O)c1ccc2c(c1)N(CCCN1CCN(CCO)CC1)c1ccccc1S2`, for which the ratio activity, negative = inhibition was -15.1%.

Turning to `OCCCNc1ccccc1`, the ratio activity, negative = inhibition was 0.736%.

Consider `O=C(O)/C=C/C(=O)Nc1ccc(S(=O)(=O)Nc2nccs2)cc1`, for which the ratio activity, negative = inhibition was 1.33%.

Turning to `CN1CCc2c(c3ccccc3n2Cc2ccccc2)C1`, the ratio activity, negative = inhibition was -4.6% [at 17.1 µM].

As to `CCN(CC)CCOc1ccccc1OC`, the ratio activity, negative = inhibition was -7.82%.

Take `CC/C=C\C/C=C\C/C=C\C/C=C\C/C=C\CCCC(=O)O`: the ratio activity, negative = inhibition is 1.33%.

On to `O=C(NNCNNC(=O)c1ccncc1)c1ccncc1`, for which the ratio activity, negative = inhibition is -2.76%.

Take `O=C(CCCN1CCC(C(=O)c2ccc(F)cc2)CC1)c1ccc(F)cc1`: the ratio activity, negative = inhibition was -12.9%.

Take `OC1OC[C@@H](O)[C@H](O)[C@@H]1O` (stereo partly drawn): the ratio activity, negative = inhibition is 0.472%.

Consider `O=C1[O][Bi][O]c2ccccc21`, for which the ratio activity, negative = inhibition was 0.885%.

With `CC(=O)Nc1c(I)c(C(=O)O)c(I)c(N(C)C(C)=O)c1I`, the ratio activity, negative = inhibition was 11.6%.

With `CCCCCCCCCCCC(=O)OCC(O)CO` (stereo not drawn), the ratio activity, negative = inhibition is 1%.

Turning to `O=P(O)(O)OC[C@H]1O[C@](O)(COP(=O)(O)O)[C@@H](O)[C@@H]1O`, the ratio activity, negative = inhibition was 3.08%.

`C=CC(=O)O`: the ratio activity, negative = inhibition is -7.38%.

With `CC(C)CCCCCCc1ccc(O)cc1`, the ratio activity, negative = inhibition is -8.37%.

For the compound `O=C(O)CCCC/C=C(\c1ccccc1)c1cccnc1`, the ratio activity, negative = inhibition was -4.66%.

On to `O=C(CCCCCCCCCCCCC1CCCC1)Nc1ccc(S(=O)(=O)c2ccc(NC(=O)CCCCCCCCCCCCC3CCCC3)cc2)cc1`, for which the ratio activity, negative = inhibition was 4.78%.

`CCCCCCCCCCCCOCCCN`: the ratio activity, negative = inhibition was 0.509%.

For the compound `COc1ccc(/C=N/NC(=O)c2ccncc2)c(C(=O)O)c1OC`, the ratio activity, negative = inhibition is 4.12%.

Regarding `[O]=[Bi][O][Bi]=[O]`, the ratio activity, negative = inhibition was 3.6%.

With `O=C(O)c1ccc(NC(=O)[C@H](Cc2ccc(O)cc2)NC(=O)c2ccccc2)cc1`, the ratio activity, negative = inhibition was 6%.

On to `CC(=O)Nc1ccc(OC(C)=O)cc1`, for which the ratio activity, negative = inhibition is -15.5%.

Take `CCOC(=O)[C@@H](N)CS`: the ratio activity, negative = inhibition is -2.51%.

On to `Cc1cc(-c2ccc(N=Nc3c(S(=O)(=O)O)cc4cc(S(=O)(=O)O)cc(N)c4c3O)c(C)c2)ccc1N=Nc1c(S(=O)(=O)O)cc2cc(S(=O)(=O)O)cc(N)c2c1O`, for which the ratio activity, negative = inhibition was 8.59%.

Take `CCCCCCCCCCCCCCCCCCCCCC(=O)Nc1ccn([C@@H]2O[C@H](CO)[C@@H](O)[C@@H]2O)c(=O)n1`: the ratio activity, negative = inhibition was -0.57%.

Consider `COc1cc2c(cc1OC)[C@@H](Cc1cc(OC)c(OC)c(OC)c1)[N+](C)(CCCOC(=O)CC/C=C/CCC(=O)OCCC[N+]1(C)CCc3cc(OC)c(OC)cc3[C@H]1Cc1cc(OC)c(OC)c(OC)c1)CC2` (stereo partly drawn), for which the ratio activity, negative = inhibition is -5.32%.

Consider `FC(F)(F)C(F)(F)C(F)(F)C(F)(F)C(F)(F)C(F)(F)F`, for which the ratio activity, negative = inhibition is 0.234%.

`Cc1nc(NS(=O)(=O)c2ccc(N)cc2)nc(C)c1Br`: the ratio activity, negative = inhibition is 0.0634%.

Turning to `O=C(O)CCC(=O)c1ccc(-c2ccccc2)cc1`, the ratio activity, negative = inhibition is 0.885% [at 17.1 µM].

Turning to `O=P(O)(O)OC[C@H](O)CO`, the ratio activity, negative = inhibition is 2.95%.

With `CC(=O)Nc1ccc(NC(=S)NC(=O)c2ccc(C(C)(C)C)cc2)cc1`, the Potency is 7.94 µM (active).

With `Nc1ncnc2c1ncn2CCOCP(=O)(O)O`, the ratio activity, negative = inhibition is 0.57%.

With `O=C(O)c1cc(N=Nc2ccc(O)c(C(=O)O)c2)ccc1O`, the ratio activity, negative = inhibition was -0.669%.

The values above are taken from PubChem BioAssay (NCATS).
